PubChem BioAssay (Tox21)
Unmarked numbers belong to inactive results. The source made the active and inactive calls. Calls come from the whole dose curve; as a rule, active = well fitted curve in the direction sought with a large enough effect in the repeat runs; inconclusive = weak or mixed curves; inactive = flat fitted curve, though single readings scatter.
% is set by controls: 0 for no effect and ±100 for the full control effect; potency is the fitted concentration of half-maximal effect; tags give direction and shape of the fitted curve or compound fluorescence and quenching.

Experiment: qHTS assay to test for compound auto fluorescence at 535 nm (green) in HEK293 cells (AID 720680)
Conditions: green autofluorescence 485/535 nm; series mostly up to 91.3 µM; fluorescence, % of fluorescein: at the top concentration
From the text: U.S. Tox21 Program National Center for Advancing Translational Sciences [NCATS] NIH Chemical Genomics Center [NCGC] U.S. Environmental Protection Agency [EPA] National Institutes of Environmental Health Sciences [NIEHS] National Toxicology Program [NTP] U.S. Food and Drug Administration [FDA] Tox21 Assay Overview: Compound auto fluorescence often interferes with screening of the compound library against various biological targets and signaling pathways. Some of these compounds may have fluorophoric properties. Such properties may interfere with the assay outputs resulting in false positives and/or negatives. To decrease such complications and ensure the compound activities are relevant in terms of biological response, the Tox21 10K compound library was screened for auto fluorescence. From the fluorophores used as reporter signals in our screening assays, the auto fluorescence equivalencies of compounds against three fluorophores have been evaluated: Triamterene, Fluorescein and Rose Bengal sodium for blue, green and red fluorescence, respectively. The fluorescence intensities were measured using Excitation/Emission wavelengths at 405/460nm, 485/535nm and 540/590nm for blue, green and red labels, respectively. This assay includes the green fluorescence data.
Tox21 Assay Protocol Summary: 2,000 HEK293 cells in 5 uL of culture medium containing 10% dialyzed FBS per well were dispensed into black wall/clear bottom 1536-well plates using a Multidrop Combi Dispenser (Thermo Scientific). The assay plates were incubated for 4-5 hr at 37C to allow cell attachment to the well bottom, followed by the transfer of 23 nL compound or DMSO vehicle by a pintool work station (Kalypsys, San Diego, CA). After the assay plates were incubated overnight at 37C and 5% CO2, fluorescence intensities in the assay plates were measured by an Envision (PerkinElmer, Shelton, CT) plate reader using three labels for measuring blue, green and red fluorescence at […] 460, 535 and 590nm respectively.
In the case of O=S(=O)(O)c1ccccc1/C=C/c1ccc(-c2ccc(/C=C/c3ccccc3S(=O)(=O)O)cc2)cc1, the “fluorescence, % of fluorescein” value is reported as 0.0249%. With Cl[Si](Cl)(c1ccccc1)c1ccccc1 the “fluorescence, % of fluorescein” value was -0.0102% [at 95.7 µM]. For CC(C(=O)O)c1ccc2c(c1)[nH]c1ccc(Cl)cc12 (stereo not given), the “fluorescence, % of fluorescein” value was -0.0429% [at 46 µM]. For Cc1cc(C(C#N)c2ccc(Cl)cc2)c(Cl)cc1NC(=O)c1cc(I)cc(I)c1O (stereo not given), the “fluorescence, % of fluorescein” value was 0.493% [at 46 µM]. In the case of CC(C)CCCCCOC(=O)CCS, the “fluorescence, % of fluorescein” value is reported as -0.0452%. For CC[C@H](C)COC(=O)/C=C/c1ccc(N=Cc2ccc(OC)cc2)cc1, the “fluorescence, % of fluorescein” value was 0.0085%. In the case of COCCOc1cc2cc(C(=O)NC3CCN(C(C)C)CC3)n(CC(=O)Nc3ccc(Cl)cn3)c2cn1, the “fluorescence, % of fluorescein” value is reported as -0.0609%. For C[C@@H](O)[C@H](N)C(=O)O, the “fluorescence, % of fluorescein” value was -0.0008% [at 46 µM]. With Cc1ccc(O)c(N)c1 the “fluorescence, % of fluorescein” value was 0.0515%. For COc1cccc2c1C(=O)c1c(O)c3c(c(O)c1C2=O)C[C@@](O)(C(C)=O)C[C@@H]3O[C@H]1C[C@H](N)[C@H](O)[C@H](C)O1, the Potency was “inactive”. For CCCCC(CC)CN1CN(CC(CC)CCCC)CC(C)(N)C1 (stereo not given), the fluorescence, % of fluorescein was -0.025% [at 18.6 µM]. With O=C1CCCCCCCCCCCCCCCO1 the “fluorescence, % of fluorescein” value was 0.0722%. In the case of O=C(O)CCN(C1(C(=O)NO)CCCC1)S(=O)(=O)c1ccc(Oc2ccc(F)cc2)cc1, the “fluorescence, % of fluorescein” value is reported as -0.023%. With COc1cc(S(=O)(=O)O)c(C)cc1N=Nc1c(O)ccc2cc(S(=O)(=O)O)ccc12 the “fluorescence, % of fluorescein” value was -1.87%. For Cc1cc(-c2ccc(N=Nc3cc(S(=O)(=O)O)c4ccccc4c3N)c(C)c2)ccc1N=Nc1cc(S(=O)(=O)O)c2ccccc2c1N, the “fluorescence, % of fluorescein” value was 0.0815%. In the case of O=C1OC2(c3ccc(O)cc3Oc3cc(O)ccc32)c2ccc(N=C=S)cc21, the Potency is reported as 39.8 µM [fluorescent] (active). For CN(C)Cc1ccccc1O, the “fluorescence, % of fluorescein” value was -0.0996%. For CN(C)Cc1cc(C(C)(C)C)c(O)c(C(C)(C)C)c1, the “fluorescence, % of fluorescein” value was 0.0297%. For c1ccsc1, the “fluorescence, % of fluorescein” value was -0.002%. With COC(=O)c1ccccc1OC the “fluorescence, % of fluorescein” value was -0.0456%. With O=c1c(O)c(-c2ccc(O)cc2O)oc2cc(O)cc(O)c12 the “fluorescence, % of fluorescein” value was 0.807%. In the case of COC(=O)C1=C(C)NC(C)=C(C(=O)OCCN2CCN(C(c3ccccc3)c3ccccc3)CC2)C1c1cccc([N+](=O)[O-])c1 (stereo not given), the “fluorescence, % of fluorescein” value is reported as -0.0731% [at 46 µM]. With CCN(CC)C(=O)c1cc(S(=O)(=O)Cc2ccccc2)c(N2CCC(c3ccccc3)CC2)cc1N(CC)CCN(C)C the Potency was “inactive”. With Nc1nc(N)nc(-c2cc(Cl)ccc2Cl)n1 the “fluorescence, % of fluorescein” value was -0.0277% [at 46 µM]. In the case of CC(C)CCOC(=O)/C=C/c1ccccc1, the “fluorescence, % of fluorescein” value is reported as -0.0257%. In the case of CCCCOC(=O)CO, the “fluorescence, % of fluorescein” value is reported as -0.113%. With Nc1ccc(Oc2ccc(Cl)cc2)cc1 the “fluorescence, % of fluorescein” value was 0.122%. In the case of O=C(O)c1cc(N=Nc2ccc([N+](=O)[O-])cc2)ccc1O, the “fluorescence, % of fluorescein” value is reported as -0.0123%. For CC(C)(C)NSc1nc2ccccc2s1, the “fluorescence, % of fluorescein” value was 0.029% [at 95.7 µM]. In the case of O=c1[nH]c(=O)n([C@H]2C[C@H](O)[C@@H](CO)O2)cc1F, the “fluorescence, % of fluorescein” value is reported as 0.0084% [at 46 µM]. In the case of OC/C=C/CO, the “fluorescence, % of fluorescein” value is reported as -0.0402%. For CCCCCCCCCCC[C@@H](C[C@@H]1OC(=O)[C@H]1CCCCCC)OC(=O)[C@H](CC(C)C)NC=O, the “fluorescence, % of fluorescein” value was 0.0087% [at 46 µM]. With CCOC(=O)Cn1cccc1-c1nc(-c2ccc(OC)cc2)c(-c2ccc(OC)cc2)s1 the “fluorescence, % of fluorescein” value was 0.0107% [at 46 µM]. For CC(C)=CCC1=C(O)c2ccccc2C(=O)C1=O, the “fluorescence, % of fluorescein” value was -0.383%. In the case of OCCN1CCN(CCCN2c3ccccc3Sc3ccc(C(F)(F)F)cc32)CC1, the “fluorescence, % of fluorescein” value is reported as -0.0286% [at 46 µM]. In the case of CC[N+](CC)(CC)CCOc1ccc(/C=C/c2ccccc2)cc1, the Potency is reported as “inactive”. In the case of Cc1c(F)c(N2CCNC(C)C2)cc2c1c(=O)c(C(=O)O)cn2C1CC1 (stereo not given), the “fluorescence, % of fluorescein” value is reported as -0.0421% [at 46 µM]. With S=C([S-])NCCNC(=S)[S-].S=C([S-])NCCNC(=S)[S-].[Mn+2].[Zn+2] the “fluorescence, % of fluorescein” value was 0.154% [at 46 µM]. With CCC(CC)(CC(=O)Nc1cccc(/C=C/c2nc(C3CCC3)cs2)c1)C(=O)O the “fluorescence, % of fluorescein” value was 0.0084% [at 46 µM]. In the case of CC1=CCC(=C(C)C)CC1, the “fluorescence, % of fluorescein” value is reported as -0.0479%.
